Only some compounds are listed: those with a hit (about 4% of all), similar ones and a draw of the others.
TROY signal inh: blocks TROY-dependent signaling in reporter cells; Q293 LMP1-TROYcd NF-kB luciferase reporter, 4 h; AID 1347056; inhibition, % at 10 µM; actives 0.98% (n = 360,000);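 active means compounds whose plate-normalised and pattern-corrected inhibition of the luciferase reporter signal at the single screening dose is 50% or more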
TWEAK-Fn14 inh: blocks TWEAK-Fn14 interaction in a reporter cell assay; TWEAK-stimulated Fn14 reporter cells, luciferase luminescence, 8 h; AID 1159606; actives 2% (n = 360,000); inhibition, % at 10 µM; in the data active means inhibition above about 50%
Peg3 prom inh: reduces Peg3 promoter-driven luciferase expression in HeLa | AID 588405 | HeLa PEG-Prom luciferase reporter, luminescence, overnight | inhibition, % at 20 µM | actives 1.7% (n = 360,000);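 active means inhibition of at least 50% at 20 µM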
CF NFkB inh: cystic fibrosis NF-kB activation inhibition | KKLEB NF-kB-GFP reporter, PAF-induced, GFP fluorescence overnight | AID 588850 | inhibition, % at 5 µM | actives 0.86% (n = 360,000);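 active means at least 50% inhibition at 5 µM, scaled per plate between neutral and stimulator controls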;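 further: PAF is a Pseudomonas aeruginosa culture filtrate used as stimulus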
HIF-2a block: inhibitors of HIF-2a; 786-0 RCC cells HIF-2a reporter, luciferase luminescence, overnight; actives 0.72% (n = 360,000); inhibition, % at 18.8 µM; AID 624352;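 active means inhibition of the luminescence signal of 40% or more relative to plate controls, in a single-dose primary screen at 18.75 µM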
KKLEB tox: reduces viability of KKLEB cystic fibrosis airway cells; KKLEB CF airway cells viability, ATPlite luminescence, overnight; active compounds read low; cells stimulated with P. aeruginosa culture filtrate; activity change (cytotoxicity), % at 5 µM; actives 0.36% (n = 360,000);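 active means corrected activity change at or below -50% at 5 µM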
Mdm2-MdmX confirm: Mdm2/MdmX (human) interaction inhibition, confirmed. shares compounds with HIF-2a block. SaOS-2 split-luciferase Mdm2/MdmX complementation, luminescence. inhibition, % at 8 µM. actives 99% (n = 740);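 active means mean inhibition of the luminescence signal across two replicates at or above 26 percent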
Target sequence (O15151 whole entry, looked up): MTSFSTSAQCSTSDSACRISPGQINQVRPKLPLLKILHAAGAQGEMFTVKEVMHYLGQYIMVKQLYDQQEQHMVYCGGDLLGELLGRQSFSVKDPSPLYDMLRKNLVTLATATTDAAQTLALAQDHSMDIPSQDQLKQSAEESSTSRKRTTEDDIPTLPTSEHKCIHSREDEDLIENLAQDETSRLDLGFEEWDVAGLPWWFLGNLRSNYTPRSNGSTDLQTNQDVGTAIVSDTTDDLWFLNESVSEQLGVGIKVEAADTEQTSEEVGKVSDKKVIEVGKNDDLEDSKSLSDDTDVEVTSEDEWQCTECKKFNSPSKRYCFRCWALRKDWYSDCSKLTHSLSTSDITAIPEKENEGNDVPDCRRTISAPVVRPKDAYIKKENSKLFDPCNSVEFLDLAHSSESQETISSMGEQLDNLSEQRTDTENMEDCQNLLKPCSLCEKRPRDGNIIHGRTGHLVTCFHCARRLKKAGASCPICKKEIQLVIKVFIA
Target sequence (Q00987 whole entry, looked up): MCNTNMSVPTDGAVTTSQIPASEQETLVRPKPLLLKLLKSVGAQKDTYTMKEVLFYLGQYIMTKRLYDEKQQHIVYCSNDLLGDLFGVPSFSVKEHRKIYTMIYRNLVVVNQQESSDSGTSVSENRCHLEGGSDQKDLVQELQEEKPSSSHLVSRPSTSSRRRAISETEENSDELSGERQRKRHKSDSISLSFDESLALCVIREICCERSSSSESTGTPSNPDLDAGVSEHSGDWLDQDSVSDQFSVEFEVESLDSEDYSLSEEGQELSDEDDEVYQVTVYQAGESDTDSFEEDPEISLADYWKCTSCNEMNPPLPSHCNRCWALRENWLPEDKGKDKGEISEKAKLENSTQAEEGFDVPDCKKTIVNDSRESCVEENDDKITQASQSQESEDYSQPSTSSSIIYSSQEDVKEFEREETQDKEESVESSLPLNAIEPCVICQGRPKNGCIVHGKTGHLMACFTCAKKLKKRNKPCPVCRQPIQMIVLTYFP
HIF-2a conf: HIF-2a inhibition, single concentration confirmation | shares compounds with HIF-2a block | actives 56% (n = 1,800) | 786-0 RCC cells, HIF-2a luciferase reporter luminescence, overnight | inhibition, % at 18.8 µM | AID 651580;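 active means mean inhibition across four replicates of at least 40 percent at the single tested concentration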
HIF-1a counter: inhibits HIF-1a reporter, a counter-screen for HIF-2a inhibitors | shares compounds with HIF-2a block | MiaPaCa-2 HIF-1a luciferase reporter, desferoxamine, overnight | inhibition, % at 18.8 µM | actives 72% (n = 1,800);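 active means mean inhibition of the reporter signal across four replicates at the single tested dose of 50% or more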
Large screens that a line does not name were inactive (follow-up assays come after a bar, where shown).

CC1(C)CC[C@]2(C(=O)O)CC[C@]3(C)C(=CC[C@@H]4[C@@]5(C)CC[C@H](O[C@@H]6O[C@H](C(=O)O)[C@@H](O)[C@H](O[C@@H]7OC[C@H](O)[C@H](O)[C@H]7O)[C@H]6O)C(C)(C)[C@@H]5CC[C@]43C)[C@@H]2C1	TROY signal inh 87, Peg3 prom inh 59, CF NFkB inh 88, HIF-2a block 55, KKLEB tox -95 | HIF-2a conf 94 | HIF-1a counter 52
O=[N+]([O-])c1c(Nc2ccccc2O)cc(Cl)c2nonc12	TROY signal inh 64, Peg3 prom inh 100, CF NFkB inh 80, HIF-2a block 95 | Mdm2-MdmX confirm 103 | HIF-2a conf 98 | HIF-1a counter 99
C[C@H]1CN([C@@H](C)CO)C(=O)Cc2cc(NS(C)(=O)=O)ccc2O[C@@H]1CN(C)Cc1ccc(Cl)c(Cl)c1	none
CCCC[C@@H](CN[C@H](C)CNC)NCC1CCC(C(C)(C)C)CC1 (stereo partly drawn)	none (no result: TROY signal inh, TWEAK-Fn14 inh, Peg3 prom inh, CF NFkB inh, HIF-2a block, KKLEB tox) | Mdm2-MdmX confirm 103.2
CCN1CCN(c2cc3c(cc2F)c(=O)c(S(=O)(=O)c2ccccc2)cn3C)CC1	none
Cc1nnc(NC(=O)c2nc(S(=O)(=O)Cc3ccccc3)ncc2Cl)s1	TWEAK-Fn14 inh 91.1, Peg3 prom inh 110.5, CF NFkB inh 82.7, HIF-2a block 64.3 | HIF-2a conf inactive | HIF-1a counter 105.9
COc1ccc(C2C3=C(Nc4ncnn42)c2ccccc2CCC3)cc1 (stereo not drawn)	none
O=C(NC1CCCCCC1)c1ccc([N+](=O)[O-])s1	HIF-2a block 60 | HIF-2a conf 74 | HIF-1a counter 77
COC(=O)c1ccc2c(=O)n(CCCCCC(=O)N3CCN(c4ccccc4)CC3)c(=O)[nH]c2c1	none
CCCn1nc([N+](=O)[O-])c(C(C#N)c2nc3ccccc3s2)c(Cl)c1=O (stereo not drawn)	TWEAK-Fn14 inh 77, HIF-2a block 52, KKLEB tox -55 | Mdm2-MdmX confirm 100
CCCCCn1nc(C(=O)OCc2nc(N)nc(Nc3ccccc3)n2)c2ccccc2c1=O	none
COc1ccc(OC)c(C(=O)/C=C/c2ccccc2C(F)(F)F)c1	TWEAK-Fn14 inh 59, Peg3 prom inh 102, HIF-2a block 74 | HIF-2a conf inactive | HIF-1a counter 105
CC(C)NC(=O)N(C)C[C@H]1OCc2cnnn2CCCC(=O)N([C@H](C)CO)C[C@H]1C	none
COc1cc(S(=O)(=O)N2CCOCC2)ccc1NC(=O)COC(=O)c1ccc(Cl)nc1	none
OCCN1CCN(CC(O)COc2ccc(Cl)cc2)CC1 (stereo not drawn)	none
CCC(=O)Nc1nc(C)c(-c2csc(Nc3ccc(C(=O)O)cc3)n2)s1	none
CC1CCC/C(=N\NS(=O)(=O)c2ccccc2)C1 (stereo not drawn)	none
Cc1ccc(CN(CC(=O)NC2CCCC2)C(=O)c2csnn2)cc1	none
C[C@@H]1CC=C[C@H]2[C@H]1C(=O)N(Cc1ccccc1)[C@H]2c1ccc2ccccc2c1	HIF-2a block 44 | HIF-2a conf inactive | HIF-1a counter 52
CN1CCN(C(=O)c2ccccc2N(Cc2ccccc2)S(=O)(=O)c2ccccc2)CC1	none
Cc1cccc(-c2nnc(SCCC(=O)N3CCOCC3)o2)c1	HIF-2a block 49.5 | HIF-2a conf 53.0 | HIF-1a counter inactive
COc1ccc(C(=O)NCCn2ccc3ccccc32)cc1	none
Cc1ccc(Cl)cc1NC(=O)c1cc2ccccc2cc1O	TROY signal inh 52.3, CF NFkB inh 50.9, KKLEB tox -54.8 | Mdm2-MdmX confirm 100.7
COc1ccc2cc3c(N)nn(C(=O)Cc4c[nH]c5ccccc45)c3nc2c1	TROY signal inh 67, TWEAK-Fn14 inh 95, Peg3 prom inh 106, CF NFkB inh 86, HIF-2a block 50 | Mdm2-MdmX confirm 102 | HIF-2a conf inactive | HIF-1a counter 102
O=C(O)CC/C(=N/NC(=O)c1ccc(-c2ccccc2)cc1)c1ccccc1	none
C=CC(=O)Nc1ccc(Nc2nc(NC3CCC(N(C)C)CC3)nc3c2ncn3C(C)C)cc1 (stereo not drawn)	TROY signal inh 71.2, TWEAK-Fn14 inh 95.4, Peg3 prom inh 107.1, CF NFkB inh 94.0, HIF-2a block 75.6, KKLEB tox -73.5 | Mdm2-MdmX confirm 103.0
O=C(Nc1cc(C(F)(F)F)cc(C(F)(F)F)c1)Nc1cnn(-c2ccc([N+](=O)[O-])cc2)c1C(F)(F)F	Peg3 prom inh 96.0, CF NFkB inh 77.2, HIF-2a block 56.8, KKLEB tox -68.9 | Mdm2-MdmX confirm 103.0 | HIF-2a conf inactive | HIF-1a counter 106.1
O=C(NC(=S)Nc1ccc(Br)cn1)c1cccnc1	none
COc1ccc2c(n1)Sc1nc3ccccc3nc1N2	HIF-2a block 92 | HIF-2a conf inactive | HIF-1a counter inactive
